Results on 9 compounds are retold here after PubChem BioAssay (NCI).

Assay [1] can be described thus: NCI Yeast Anticancer Drug Screen. Data for the rad50 strain (AID 155).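 Also: 0% = growth of vehicle-only cultures of the same strain.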 The conditions noted are these: S. cerevisiae rad50 strain growth inhibition, stronger effect = higher value. Summed up:
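A DNA repair-deficient yeast mutant serves as the test organism; compound-induced growth inhibition is calculated against vehicle-treated cells.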

The nature of assay [2]: NCI Yeast Anticancer Drug Screen. Data for the mec2-1 strain (AID 157). The conditions noted are these: S. cerevisiae mec2-1 strain, stronger effect = higher value. Summed up: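 Each compound was tested on mec2-1 yeast, a strain altered in DNA damage repair or cell cycle control. Growth inhibition is reported relative to vehicle.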
A short description of assay [3]: NCI Yeast Anticancer Drug Screen. Data for the sgs1 mgt1 strain (AID 161).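 Also: 0% = growth of cultures given vehicle only.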 The conditions noted are these: S. cerevisiae sgs1 mgt1 strain, stronger effect = higher value. Summed up:
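Genetically altered yeast, compound exposure, growth inhibition relative to vehicle.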

A short description of assay [4]: NCI Yeast Anticancer Drug Screen. Data for the cln2 rad14 strain (AID 165).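 Also: 0% = growth equal to vehicle treated cultures.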 The conditions noted are these: S. cerevisiae cln2 rad14 strain, stronger effect = higher value. Summed up: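 Test compounds were added to cln2 rad14 yeast cultures; inhibition of growth was then determined by comparison with vehicle treatment.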
The nature of assay [5]: NCI Yeast Anticancer Drug Screen. Data for the bub3 strain (AID 167). The conditions noted are these: S. cerevisiae bub3 mutant strain, stronger effect = higher value. A digest of the protocol: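 Inhibition values come from growth of compound-treated mutant yeast normalised to vehicle-treated controls.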
The nature of assay [6]: NCI Yeast Anticancer Drug Screen. Data for the mlh1 rad18 strain (AID 175). The conditions noted are these: S. cerevisiae mlh1 rad18 strain growth inhibition, stronger effect = higher value. Summed up:
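Inhibition values reflect reduced growth of mutant yeast versus vehicle-treated controls following compound exposure; the mutations affect DNA damage repair.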

Setting [7] is: at 5.0 µM (retest, dose inferred, filed as 0.5).
Setting [8] is: at 50.0 µM (retest, dose inferred, filed as 5.0).

Compounds without any hit were thinned out: in the full panel of roughly 79,000, 15% have a hit. Values without a mark were called inactive. The source made the active and inactive calls. Rule as the data show it: active = growth inhibition above about 70%; inactive = the rest.

On to `CC(C)O.CC(C)O.OCCN(CCO)CCO.OCCN(CCO)CCO.[Ti+2]`, for which the growth inhibition is 19% in assay [1] (setting [7]); 36% in assay [1] (setting [8]); 60% in assay [1] (at 50.0 µM); 44% in assay [2] (setting [7]); 96% (active) in assay [2] (setting [8]); 31.6% in assay [2] (at 50.0 µM). Further, the growth inhibition was 11% in assay [3] (setting [7]); 20% in assay [3] (setting [8]); 52.9% in assay [3] (at 50.0 µM); 34% in assay [4] (setting [7]); 70% (active) in assay [4] (setting [8]); 4.3% in assay [4] (at 50.0 µM). Also, the growth inhibition in assay [5] (setting [7]) was 99% (active); in assay [5] (setting [8]) it was 99% (active); in assay [5] (at 50.0 µM), 39.2%; in assay [6] (setting [7]) it was 22%; in assay [6] (setting [8]), 39%; in assay [6] (at 50.0 µM), 44.2%.
Take `O=[N+]([O-])[O][Tl]([c]1ccccc1)[c]1ccccc1`: the growth inhibition in assay [1] (setting [7]) was -4%; in assay [1] (setting [8]) it was 41%; in assay [1] (at 50.0 µM) it was 15.3%; in assay [2] (setting [7]), -4%; in assay [2] (setting [8]), 54%; in assay [2] (at 50.0 µM) it was 21.4%. Besides, the growth inhibition was -4% in assay [3] (setting [7]); 56% in assay [3] (setting [8]); 49.5% in assay [3] (at 50.0 µM); -4% in assay [4] (setting [7]); 57% in assay [4] (setting [8]); 20.4% in assay [4] (at 50.0 µM). Also, the growth inhibition in assay [5] (setting [7]) is -3%; in assay [5] (setting [8]), 75% (active); in assay [5] (at 50.0 µM) it was 51.8%; in assay [6] (setting [7]), -3%; in assay [6] (setting [8]), 41%; in assay [6] (at 50.0 µM), 8.3%.
For `CCC[CH2][Sn]1([CH2]CCC)[O]Cc2nc(C)ccc2[O]1`, the growth inhibition in assay [1] (setting [7]) was 27%; in assay [1] (setting [8]), 92% (active); in assay [1] (at 50.0 µM), 77.5% (active); in assay [2] (setting [7]) it was 29%; in assay [2] (setting [8]), 96% (active); in assay [2] (at 50.0 µM), 81.8% (active). Also, the growth inhibition in assay [3] (setting [7]) was 40%; in assay [3] (setting [8]), 96% (active); in assay [3] (at 50.0 µM), 80% (active); in assay [4] (setting [7]), 15%; in assay [4] (setting [8]) it was 93% (active); in assay [4] (at 50.0 µM) it was 71.9% (active). Besides, the growth inhibition was 33% in assay [5] (setting [7]); 96% (active) in assay [5] (setting [8]); 83.7% (active) in assay [5] (at 50.0 µM); 40% in assay [6] (setting [7]); 96% (active) in assay [6] (setting [8]); 85.5% (active) in assay [6] (at 50.0 µM).
Turning to `Cc1ccccc1NC(=O)CBr`, the growth inhibition in assay [1] (setting [7]) was 39%; in assay [1] (setting [8]) it was 98% (active); in assay [1] (at 50.0 µM), 98.5% (active); in assay [2] (setting [7]), 12%; in assay [2] (setting [8]) it was 99% (active); in assay [2] (at 50.0 µM) it was 98.6% (active). Moreover, the growth inhibition in assay [3] (setting [7]) is 37%; in assay [3] (setting [8]), 99% (active); in assay [3] (at 50.0 µM), 99.3% (active); in assay [4] (setting [7]) it was 18%; in assay [4] (setting [8]) it was 98% (active); in assay [4] (at 50.0 µM), 95.5% (active). For the same compound, the growth inhibition in assay [5] (setting [7]) is -38%; in assay [5] (setting [8]) it was 99% (active); in assay [5] (at 50.0 µM), 98.2% (active); in assay [6] (setting [7]) it was 37%; in assay [6] (setting [8]), 99% (active); in assay [6] (at 50.0 µM), 98.3% (active).
For the compound `Oc1ccc(Br)cc1C1N(Cc2ccc(N(CCCl)CCCl)cc2Cl)CCCN1Cc1ccc(N(CCCl)CCCl)cc1Cl`, the growth inhibition was 69% in assay [1] (setting [7]); 98% (active) in assay [1] (setting [8]); 10.7% in assay [1] (at 50.0 µM); 47% in assay [2] (setting [7]); 99% (active) in assay [2] (setting [8]); 63% in assay [2] (at 50.0 µM). Further, the growth inhibition was 54% in assay [3] (setting [7]); 99% (active) in assay [3] (setting [8]); 23.7% in assay [3] (at 50.0 µM); 70% (active) in assay [4] (setting [7]); 98% (active) in assay [4] (setting [8]); 8.95% in assay [4] (at 50.0 µM). For the same compound, the growth inhibition is 84% (active) in assay [5] (setting [7]); 99% (active) in assay [5] (setting [8]); 52% in assay [5] (at 50.0 µM); 98% (active) in assay [6] (setting [7]); 98% (active) in assay [6] (setting [8]); 46.5% in assay [6] (at 50.0 µM).
Consider `CC(=O)Oc1cccc2c1CC(C[Se]c1ccccc1)C(=O)O2` (configuration not stated), for which the growth inhibition in assay [1] (setting [7]) was 11%; in assay [1] (setting [8]), 40%; in assay [1] (at 50.0 µM) it was 69.9%; in assay [2] (setting [7]) it was 8%; in assay [2] (setting [8]) it was 35%; in assay [2] (at 50.0 µM), 35.5%. Also, the growth inhibition in assay [3] (setting [7]) was 11%; in assay [3] (setting [8]) it was 57%; in assay [3] (at 50.0 µM), 70.2% (active); in assay [4] (setting [7]), 3%; in assay [4] (setting [8]) it was 23%; in assay [4] (at 50.0 µM), 25.4%. In addition, the growth inhibition in assay [5] (setting [7]) is -7%; in assay [5] (setting [8]) it was 38%; in assay [5] (at 50.0 µM), 35%; in assay [6] (setting [7]) it was 11%; in assay [6] (setting [8]), 66%; in assay [6] (at 50.0 µM), 74.2% (active).
As for `O=c1ccn(C2OC(CO)C(O)C2O)c(=O)[n]1[Hg][c]1ccccc1` (configuration not stated), the growth inhibition was 99% (active) in assay [1] (setting [7]); 99% (active) in assay [1] (setting [8]); 90.8% (active) in assay [1] (at 50.0 µM); 100% (active) in assay [2] (setting [7]); 99% (active) in assay [2] (setting [8]); 89.7% (active) in assay [2] (at 50.0 µM). Besides, the growth inhibition was 100% (active) in assay [3] (setting [7]); 100% (active) in assay [3] (setting [8]); 85.8% (active) in assay [3] (at 50.0 µM); 99% (active) in assay [4] (setting [7]); 99% (active) in assay [4] (setting [8]); 88.3% (active) in assay [4] (at 50.0 µM). Also, the growth inhibition was 100% (active) in assay [5] (setting [7]); 99% (active) in assay [5] (setting [8]); 84.3% (active) in assay [5] (at 50.0 µM); 98% (active) in assay [6] (setting [7]); 98% (active) in assay [6] (setting [8]); 91.8% (active) in assay [6] (at 50.0 µM).
As for `CCOC(=S)S`, the growth inhibition is 43% in assay [1] (setting [7]); 99% (active) in assay [1] (setting [8]); 98.9% (active) in assay [1] (at 50.0 µM); 17% in assay [2] (setting [7]); 100% (active) in assay [2] (setting [8]); 99.6% (active) in assay [2] (at 50.0 µM). The growth inhibition in assay [3] (setting [7]) was 4%; in assay [3] (setting [8]), 99% (active); in assay [3] (at 50.0 µM), 99.5% (active); in assay [4] (setting [7]), 12%; in assay [4] (setting [8]), 66%; in assay [4] (at 50.0 µM) it was 95.8% (active). In addition, the growth inhibition in assay [5] (setting [7]) is 29%; in assay [5] (setting [8]) it was 99% (active); in assay [5] (at 50.0 µM), 99.2% (active); in assay [6] (setting [7]), 31%; in assay [6] (setting [8]), 99% (active); in assay [6] (at 50.0 µM) it was 99.2% (active).
Turning to `Nc1ccc(N=Nc2ccccc2)cc1`, the growth inhibition in assay [1] (setting [7]) was 1%; in assay [1] (setting [8]) it was 76% (active); in assay [1] (at 50.0 µM), 69.7%; in assay [2] (setting [7]) it was -4%; in assay [2] (setting [8]) it was 37%; in assay [2] (at 50.0 µM), 17.6%. Besides, the growth inhibition in assay [3] (setting [7]) was 1%; in assay [3] (setting [8]), 92% (active); in assay [3] (at 50.0 µM), 37.4%; in assay [4] (setting [7]), 5%; in assay [4] (setting [8]), 50%; in assay [4] (at 50.0 µM), 3.25%. Moreover, the growth inhibition in assay [5] (setting [7]) was 3%; in assay [5] (setting [8]), 43%; in assay [5] (at 50.0 µM) it was 37.4%; in assay [6] (setting [7]) it was 1%; in assay [6] (setting [8]), 78% (active); in assay [6] (at 50.0 µM), 82.5% (active).
